The source of these data is PubChem BioAssay (EPA / NIEHS).

Active and inactive are the calls of the source. How the source made its calls: active means hit-call score of the fitted dose curve at least 0.9, where 1 is the maximum; inactive means score below 0.9.

A short description of this assay: ATG_CRE_CIS: Attagene CIS-FACTORIAL HepG2 Assay for human cAMP Responsive Element (CRE) binding protein 3 (AID 2282926). The note with it: HepG2 CRE cis-reporter, Attagene multiplexed mRNA; actives raise or lower the signal. As to the method: ATG_CIS is a cell-based, multiplexed-readout assay that uses HepG2, a human liver cell line, with measurements taken at 24 hours after chemical dosing in a 24-well plate.ATG_CRE_CIS is one of 52 assay component(s) measured or calculated from the ATG_CIS assay. It is designed to make measurements of mRNA induction, a form of inducible reporter, as detected with fluorescence intensity signals by Reverse transcription polymerase chain reaction (RT-PCR) and Capillary electrophoresis technology.Data from the assay component ATG_CRE_CIS was analyzed into 1 assay endpoint. This assay endpoint, ATG_CRE_CIS, was analyzed with bidirectional fitting relative to DMSO as the negative control and baseline of activity. Using a type of inducible reporter, measures of mRNA for gain or loss-of-signal activity can be used to understand the reporter gene at the transcription factor-level as they relate to the gene CREB3. Furthermore, this assay endpoint can be referred to as a primary readout, because this assay has produced multiple assay endpoints where this one serves a reporter gene function. To generalize the intended target to other relatable targets, this assay endpoint is annotated to the dna binding intended target family, where the subfamily is basic leucine zipper.
Human liver HepG2 cells are transiently transfected with multiple reporter transcription units (MRTUs) in 6-well plates using FuGene 6 reagent (Roche; 3 ml FuGene/1 mg DNA). The MRTU constructs are regulated by a cis-regulating element (promoter). […] A major difference between the CIS and TRANS system is that in CIS activities of endogenous TFs are measured, whereas the TRANS assay evaluates changes in activities of exogenous, chimeric NR-Gal4 proteins. […] At the end of 24 hour incubation, total RNA was isolated using TriZol reagent (Invitrogen). The isolated RNA is then reverse-transcribed using oligo(dT) primer and Mo-MLV reverse transcriptase (Invitrogen) with DNAse I (Ambion) treatment for 30 min. The one-tenth of the produced cDNA was amplified by PCR using Taq DNA polymerase (Invitrogen) and two reporter sequence-specific primers. The PCR products were fluorescently labeled by primer extension with 6-arboxyfluorescein (6-FAM) 5'-labeled reporter sequence-specific primer (2 min at 95 C, 20 s at 68 C and 10 min at 72 C) and these products were digested with 5U of HpaI (New England Biolabs) for 2h at 37 C. The fragments were purified using Qiaquick PCR columns (Qiagen), analyzed on an ABI 3130xL genetic analyzer (Applied Biosystems) with peak positions identified by using a set of X-rhodamine (ROX)-labeled MapMarker1000 molecular weight standards (BioVentures). The raw capillary electrophoresis data was processed using Attagraph software (Attagene).
As to `CCCCCCCCCCCCCCCC(=O)OCC`, the result was inactive.

On to `CC(=O)[C@@]1(O)CC[C@H]2[C@@H]3C[C@H](C)C4=CC(=O)C=C[C@]4(C)[C@@]3(F)[C@@H](O)C[C@@]21C`, for which the compound was classed as inactive.

For `O=C(C=Cc1ccccc1)OCc1ccccc1`, the call was inactive.

Consider `Clc1nc2ccccc2s1`, for which the result was inactive.

As for `CC1=Nc2ccc3ccccc3c2C1(C)C`, the compound was called inactive.

For `OCCN(CCO)c1ccccc1`, the outcome was inactive.

Take `C1=CCCC1`: the compound was classed as inactive.

As to `CCCCCCOc1cc(C)c(O)c(C)c1C`, the call was inactive.

For `CCN(CCO)c1cccc(C)c1`, the compound was called inactive.

For `CC(C)COC(=O)C=Cc1ccccc1`, the compound was classed as inactive.

Consider `Nc1nc2ccccc2[nH]1`, for which the outcome was inactive.

For the compound `CC(C)(Oc1ccc(C2CC2(Cl)Cl)cc1)C(=O)O` (stereo not given), the outcome was inactive.

Turning to `CC1(C)O[C@@H]2C[C@H]3[C@@H]4C[C@H](F)C5=CC(=O)CC[C@]5(C)[C@H]4[C@@H](O)C[C@]3(C)[C@]2(C(=O)CO)O1`, the result was inactive.

As to `CC(C)c1ccc(C=O)cc1`, the compound was classed as inactive.

As to `COCCOCCOCCOCCOC`, the call was inactive.

With `CCOC(=O)[C@H](C)O`, the result was inactive.

As for `c1ccc(-c2ccccn2)nc1`, the call was inactive.

Turning to `COc1ccc(-c2coc3cc(O)ccc3c2=O)cc1`, the compound was called inactive.

For `CC(=O)OC1C2(C)CCC(C2)C1(C)C` (stereo not given), the compound was classed as inactive.

For `COC(=O)c1cc(Cl)ccc1[N+](=O)[O-]`, the outcome was inactive.

On to `C1=Cc2ccccc2C1`, for which the call was inactive.

Consider `CCCCCCCCCCCCCOP(=O)(O)O`, for which the compound was classed as inactive.

On to `O=c1[nH]c(=O)c2[nH]c(=O)[nH]c2[nH]1`, for which the compound was classed as inactive.

Consider `O=C(O)CC(C(=O)O)C(CC(=O)O)C(=O)O` (stereo not given), for which the result was inactive.

As to `CC1=NC(C)OC1C` (stereo not given), the compound was called inactive.

On to `COC(=O)C1=C(C)NC(C)=C(C(=O)OCC(C)C)C1c1ccccc1[N+](=O)[O-]` (stereo not given), for which the call was inactive.

For the compound `CC(=O)[C@H]1[C@H](C#N)C[C@H]2[C@@H]3CC=C4C[C@@H](O)CC[C@]4(C)[C@H]3CC[C@@]21C`, the result was inactive.

With `c1ccc(CNCc2ccccc2)cc1`, the outcome was inactive.

In the case of `CCCCCCCCC(=O)OCC`, the result was inactive.

Consider `CC1=CC[C@H](C(C)C)C=C1`, for which the call was inactive.

For `Cc1ccc2oc(=O)ccc2c1`, the call was inactive.

With `CCOC(=O)N1CCC(=C2c3ccc(Cl)cc3CCc3cccnc32)CC1`, the compound was classed as inactive.

The AC50 is the midpoint of the concentration-response curve, whichever way the signal moves. Turning to `CCCCCC/C=C\CCCCCCCC(=O)O`, the AC50 is 34.7 µM (active).

In the case of `O=C1CCCCCCCCCCC(=O)OCCO1`, the call was inactive.

Consider `Cc1ccc(N/N=c2\c(=O)cc/c(=N/Nc3ccc(S(=O)(=O)O)cc3)c2=O)c(C)c1`, for which the compound was called inactive.

Take `COC(=O)/C=C/C(C)=C\C=C\C(C)=C\C=C\C=C(C)\C=C\C=C(C)\C=C\C(=O)O`: the result was inactive.

In the case of `O=C(Oc1ccccc1)c1ccc2ccccc2c1O`, the compound was called inactive.

For the compound `CC(C)c1ccc2c(C(C)C)cc(C(C)C)c(S(=O)(=O)O)c2c1`, the compound was called inactive.

For `CC(=O)c1ccc2c(c1)CCCC2`, the outcome was inactive.

Take `COC(=O)c1sccc1S(N)(=O)=O`: the outcome was inactive.
